# Reference: PubChem BioAssay (NCI)
# The panel holds about 79,000 compounds, 15% with a hit somewhere; the sample as a whole holds those more often. Activity calls are given as the source filed them. Rule as the data show it: active = growth inhibition above about 70%; inactive = the rest.
# Experiment: NCI Yeast Anticancer Drug Screen. Data for the mlh1 rad18 strain (AID 175)
# Conditions: S. cerevisiae mlh1 rad18 strain growth inhibition; at 5.0 µM (retest, dose inferred, filed as 0.5); hits give high values
# Procedure, shortened: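 Steps: expose repair-defective yeast to compound; measure growth; express inhibition against vehicle-treated controls.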
row,SMILES,growth inhibition
1,Nc1ncnc(N2CCOCC2)c1N,-4% (inactive)
2,CN(C)c1ccc2c(NCCCCCCNc3ccnc4cc(N(C)C)ccc34)ccnc2c1,14% (inactive)
3,CC(C)N=Cc1cc(Br)cc(Br)c1O.CC(C)N=Cc1cc(Br)cc(Br)c1O.[Co],98% (active)
4,O=C1c2ccc(O)cc2C(=O)c2c1ccc(O)c2O,45% (inactive)
5,COc1cc2c[n+](C)c3c4cc(OC)c(OCc5ccccc5)cc4c(OCc4ccccc4)cc3c2cc1OC,18% (inactive)
6,O=C(Nc1ccc(Cl)cc1)OCC1C2C=CC(C2)C1CO (stereo not given),5% (inactive)
7,Cn1nc(-c2ccccc2NC(=O)C(F)(F)F)c(=O)n(C)c1=S,0% (inactive)
8,OCc1c2c(cc3c1CC1(C3)Cc3cc4c(c(CO)c3C1)CCC4)CCC2,27% (inactive)
9,O=C(C[n+]1ccccc1)N=N/C(C(=O)Nc1c(Cl)c(O)c2ccccc2c1O)=C1/C(=O)Oc2cc(O)ccc2C1=O,27% (inactive)
10,Cc1cc(Cl)c(O)c(-c2cc(-c3ccccc3O)c(C#N)c(N)n2)c1,-23% (inactive)
11,CCCCNc1ncc(OCC)c(NCCCC)n1,0% (inactive)
12,C#CCCCCCOC(=O)c1cc([N+](=O)[O-])cc([N+](=O)[O-])c1,99% (active)
13,C=C(C)C1(C(=O)OCC(Cl)(Cl)Cl)NC(=O)C(NC(=O)COc2ccccc2)=CO1 (stereo not given),3% (inactive)
14,Cc1ccc(SCC#CC#CCS(=O)c2ccc(C)cc2)cc1 (stereo not given),97% (active)
15,CCCCCCCCCCCCCCCC1C(N)C(=O)N(C)N1C (stereo not given),-43% (inactive)
16,O=c1c(O)cc2c(O)oc3c(=O)c(O)c(O)c4c(O)oc1c2c43,41% (inactive)
17,CCCCN(CCCC)CCNc1ccc(NS(=O)(=O)c2ccccc2)c2sc3ccccc3c(=O)c12,96% (active)
18,CCOC(=O)CC(N)CC(=O)OCC,-110% (inactive)
19,O=c1cc(Cl)c(Cl)nn1-c1ccccc1,2% (inactive)
20,CC(=O)Nc1ccc(-c2ccccc2)cc1[N+](=O)[O-],-2% (inactive)

row,SMILES,growth inhibition
1,O=C1OC(c2ccccc2)N/C1=C\c1ccc2c(c1)OCO2 (stereo not given),18% (inactive)
2,CCOc1c(N=Nc2ccc(Cl)cc2)c(-c2ccccc2)nn1C(=S)S,2% (inactive)
3,BrCN(CBr)c1ccc2c(c1)Cc1cc(Br)ccc1-2,3% (inactive)
4,COc1cc(NCCCCCCCC2CCCCN2)c2ncccc2c1 (stereo not given),32% (inactive)
5,Cc1cc(Br)cc(C)c1NC(=O)C(=O)C(C(=O)c1ccc2ccccc2c1)C1OC(=O)c2ccccc21 (stereo not given),4% (inactive)
6,O=Cc1cc2c(s1)C(=O)c1sccc1C2=O,92% (active)
7,C=C1CC2(CC(C(C)C)CCC2C)OC1=O (stereo not given),35% (inactive)
8,CCSC(=Nc1nc2ccc(NC(C)=O)cc2s1)SCC,-2% (inactive)
9,CCOc1ccc2c(c1)n([O-])c1cc(Br)ccc1[n+]2=O,91% (active)
10,CCCCC(CCCC)=NNC(=S)SC,-3% (inactive)
11,COc1ccc2c(c1)CCc1c(CO)c(COC(=O)NC(C)C)n(C)c1-2,59% (inactive)
12,CSc1cc2c(cc1N)Cc1ccccc1-2,6% (inactive)
13,O=C1C=C(c2ccccc2)OC(c2ccccc2)C1 (stereo not given),-141% (inactive)
14,CCOc1ccc2nc([NH-])sc2c1.CCOc1ccc2nc([NH-])sc2c1.[Cl][Pt+2][Cl],-2% (inactive)
15,Cc1nc2c(Cl)nc(Cl)nc2s1,23% (inactive)
16,Cc1cc(O)n(Cc2ccccc2)c(=O)c1,-123% (inactive)
17,NCCC1=CCCCC1,-2% (inactive)
18,CCOC(=O)/C(=C\n1c(=O)sc2ccccc21)C(=O)c1ccccc1,20% (inactive)
19,Cc1ccc(S(=O)(=O)Nc2ccccc2C=O)cc1,14% (inactive)
20,CC1COC(c2cn[nH]c2C(N)=O)C1O (stereo not given),3% (inactive)

# Same assay, conditions: S. cerevisiae mlh1 rad18 strain growth inhibition; at 50.0 µM (retest, dose inferred, filed as 5.0); hits give high values
row,SMILES,growth inhibition
1,Nc1ncnc(N2CCOCC2)c1N,-6% (inactive)
2,CN(C)c1ccc2c(NCCCCCCNc3ccnc4cc(N(C)C)ccc34)ccnc2c1,95% (active)
3,CC(C)N=Cc1cc(Br)cc(Br)c1O.CC(C)N=Cc1cc(Br)cc(Br)c1O.[Co],99% (active)
4,O=C1c2ccc(O)cc2C(=O)c2c1ccc(O)c2O,97% (active)
5,COc1cc2c[n+](C)c3c4cc(OC)c(OCc5ccccc5)cc4c(OCc4ccccc4)cc3c2cc1OC,95% (active)
6,O=C(Nc1ccc(Cl)cc1)OCC1C2C=CC(C2)C1CO (stereo not given),97% (active)
7,Cn1nc(-c2ccccc2NC(=O)C(F)(F)F)c(=O)n(C)c1=S,34% (inactive)
8,OCc1c2c(cc3c1CC1(C3)Cc3cc4c(c(CO)c3C1)CCC4)CCC2,94% (active)
9,O=C(C[n+]1ccccc1)N=N/C(C(=O)Nc1c(Cl)c(O)c2ccccc2c1O)=C1/C(=O)Oc2cc(O)ccc2C1=O,97% (active)
10,Cc1cc(Cl)c(O)c(-c2cc(-c3ccccc3O)c(C#N)c(N)n2)c1,87% (active)
11,CCCCNc1ncc(OCC)c(NCCCC)n1,1% (inactive)
12,C#CCCCCCOC(=O)c1cc([N+](=O)[O-])cc([N+](=O)[O-])c1,99% (active)
13,C=C(C)C1(C(=O)OCC(Cl)(Cl)Cl)NC(=O)C(NC(=O)COc2ccccc2)=CO1 (stereo not given),51% (inactive)
14,Cc1ccc(SCC#CC#CCS(=O)c2ccc(C)cc2)cc1 (stereo not given),98% (active)
15,CCCCCCCCCCCCCCCC1C(N)C(=O)N(C)N1C (stereo not given),95% (active)
16,O=c1c(O)cc2c(O)oc3c(=O)c(O)c(O)c4c(O)oc1c2c43,96% (active)
17,CCCCN(CCCC)CCNc1ccc(NS(=O)(=O)c2ccccc2)c2sc3ccccc3c(=O)c12,94% (active)
18,CCOC(=O)CC(N)CC(=O)OCC,-113% (inactive)
19,O=c1cc(Cl)c(Cl)nn1-c1ccccc1,86% (active)
20,CC(=O)Nc1ccc(-c2ccccc2)cc1[N+](=O)[O-],2% (inactive)

row,SMILES,growth inhibition
1,O=C1OC(c2ccccc2)N/C1=C\c1ccc2c(c1)OCO2 (stereo not given),26% (inactive)
2,CCOc1c(N=Nc2ccc(Cl)cc2)c(-c2ccccc2)nn1C(=S)S,91% (active)
3,BrCN(CBr)c1ccc2c(c1)Cc1cc(Br)ccc1-2,-7% (inactive)
4,COc1cc(NCCCCCCCC2CCCCN2)c2ncccc2c1 (stereo not given),96% (active)
5,Cc1cc(Br)cc(C)c1NC(=O)C(=O)C(C(=O)c1ccc2ccccc2c1)C1OC(=O)c2ccccc21 (stereo not given),19% (inactive)
6,O=Cc1cc2c(s1)C(=O)c1sccc1C2=O,99% (active)
7,C=C1CC2(CC(C(C)C)CCC2C)OC1=O (stereo not given),64% (inactive)
8,CCSC(=Nc1nc2ccc(NC(C)=O)cc2s1)SCC,96% (active)
9,CCOc1ccc2c(c1)n([O-])c1cc(Br)ccc1[n+]2=O,93% (active)
10,CCCCC(CCCC)=NNC(=S)SC,87% (active)
11,COc1ccc2c(c1)CCc1c(CO)c(COC(=O)NC(C)C)n(C)c1-2,93% (active)
12,CSc1cc2c(cc1N)Cc1ccccc1-2,89% (active)
13,O=C1C=C(c2ccccc2)OC(c2ccccc2)C1 (stereo not given),-97% (inactive)
14,CCOc1ccc2nc([NH-])sc2c1.CCOc1ccc2nc([NH-])sc2c1.[Cl][Pt+2][Cl],3% (inactive)
15,Cc1nc2c(Cl)nc(Cl)nc2s1,97% (active)
16,Cc1cc(O)n(Cc2ccccc2)c(=O)c1,7% (inactive)
17,NCCC1=CCCCC1,97% (active)
18,CCOC(=O)/C(=C\n1c(=O)sc2ccccc21)C(=O)c1ccccc1,41% (inactive)
19,Cc1ccc(S(=O)(=O)Nc2ccccc2C=O)cc1,84% (active)
20,CC1COC(c2cn[nH]c2C(N)=O)C1O (stereo not given),16% (inactive)
